{"source": "PubChem BioAssay AID493094", "about": "(Broad Institute, 2011)", "note": "Activity calls are given as the source filed them.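 Rule for the calls: active = falling FRET signal with an AC50 fitted within ten times the highest valid concentration tested for that sample (actives reach about 61 µM in these data); inactive = the rest, including compounds that raise the signal.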", "data": [{"experiment": "compounds lowering YIC probe YFP/CFP ratio – biochemical, dry powder samples, FRET, counter-screen for RanGTP-importin-beta inhibitor project, dose response (AID 493094)", "details": "cell-free YIC FRET probe; series mostly up to 100 µM", "values": [{"smiles": "CC1(C)CC(=O)c2c(C(F)(F)F)nn(-c3ccc(C(N)=O)c(NC4CCC(OC(=O)CN)CC4)c3)c2C1", "note": "(stereo unspecified)", "AC50": "inactive"}, {"smiles": "CCNc1nc(N2CCCC2)nc2ccccc12", "AC50": "inactive"}, {"smiles": "CC1(C)CC(=O)c2c(C(F)(F)F)nn(-c3ccc(C(N)=O)c(NC4CCC(O)CC4)c3)c2C1", "note": "(stereo unspecified)", "AC50": "inactive"}, {"smiles": "Cc1cc(Nc2ccc(C(F)(F)F)cc2)n2ncnc2n1", "AC50": "inactive"}, {"smiles": "CCCN(CCC)c1nc(N2CCNCC2)c2ccccc2n1", "AC50": "inactive"}, {"smiles": "CC(Nc1nc(N2CCCC2)nc2ccccc12)c1ccccc1", "note": "(stereo unspecified)", "AC50": "inactive"}, {"smiles": "c1ccc2c(N3CCOCC3)nc(N3CCOCC3)nc2c1", "AC50": "inactive"}, {"smiles": "CCCN(CCC)c1nc(N2CCCC2)nc2ccccc12", "AC50": "inactive"}, {"smiles": "CC1=C(C(=O)OCC2CCCO2)C(c2ccccc2OC(C)C)C2C(=O)CC(c3ccco3)CC2=N1", "note": "(stereo unspecified)", "AC50": "13.2 µM (active)"}, {"smiles": "CCCN(CCC)c1nc(Cl)nc2ccccc12", "AC50": "inactive"}, {"smiles": "Cc1cccc(-n2c(C)cc(/C=C3/C(=N)N4N=C(CC(C)C)SC4=NC3=O)c2C)c1", "AC50": "25.4 µM (active)"}, {"smiles": "O=c1[nH]c(N2CCCC2)nc2ccccc12", "AC50": "inactive"}, {"smiles": "CCCN(CCC)c1nc(N)c2ccccc2n1", "AC50": "inactive"}, {"smiles": "Cc1ccc(S(=O)(=O)c2cc3c(=O)n4cccc(C)c4nc3n(C3CCCCC3)c2=N)cc1", "AC50": "26 µM (active)"}, {"smiles": "Clc1nc(NCc2ccccc2)c2ccccc2n1", "AC50": "inactive"}, {"smiles": "C[C@@H](Nc1nc(Cl)nc2ccccc12)c1ccccc1", "AC50": "inactive"}, {"smiles": "CCCN(CCC)c1nc(N2CCOCC2)nc2ccccc12", "AC50": "inactive"}, {"smiles": "CCCN(CCC)c1nc(N2CCCC2)c2cc(OC)c(OC)cc2n1", "AC50": "inactive"}, {"smiles": "c1ccc2c(N3CCCC3)nc(N3CCCC3)nc2c1", "AC50": "inactive"}, {"smiles": "C[C@H](Nc1nc(Cl)nc2ccccc12)c1ccccc1", "AC50": "inactive"}, {"smiles": "COc1cc(OC)cc(C(=O)NCCNc2nc3cc(C)cc(C)c3cc2C#N)c1", "AC50": "27 µM (active)"}, {"smiles": "CC1(C)CCC(c2ccc(Cl)cc2)=C(CN2CCN(c3ccc(C(=O)NS(=O)(=O)c4ccc(N[C@H](CCN5CCOCC5)CSc5ccccc5)c(S(=O)(=O)C(F)(F)F)c4)cc3)CC2)C1", "AC50": "inactive"}, {"smiles": "COc1ccc(CCNC(=O)c2cc3c(=O)n4cccc(C)c4nc3n(CCCN3CCOCC3)c2=N)cc1", "AC50": "4.28 µM (active)"}, {"smiles": "CCN(CC)c1nc(N2CCCC2)nc2ccccc12", "AC50": "inactive"}, {"smiles": "COCCNC(=O)/C(C#N)=C/c1cn(CC(=O)NCc2ccco2)c2ccccc12", "AC50": "61.3 µM (active)"}, {"smiles": "C[C@H](Nc1nc(N2CCCC2)nc2ccccc12)c1ccccc1", "AC50": "inactive"}, {"smiles": "c1ccc(CNc2nc(N3CCCC3)nc3ccccc23)cc1", "AC50": "inactive"}, {"smiles": "CC1(C)CC(=O)c2c(C(F)(F)F)nn(-c3ccc(C(N)=O)c(OC4CCC(N)CC4)c3)c2C1", "note": "(stereo unspecified)", "AC50": "inactive"}, {"smiles": "CCCN(CCC)c1nc(N2CCCC2)nc2cc(OC)c(OC)cc12", "AC50": "inactive"}, {"smiles": "CC(C)SCC(=O)Nc1ncc2c(n1)-c1ccccc1CC2", "AC50": "6.37 µM (active)"}, {"smiles": "CCCN(CCC)c1nc(NCc2ccccc2)nc2ccccc12", "AC50": "inactive"}, {"smiles": "COc1ccc(-c2cc(C(F)(F)F)n3nc(N)nc3n2)cc1", "AC50": "54.5 µM (active)"}, {"smiles": "C=CCn1c(N)c(C(=O)OCCC)c2nc3ccccc3nc21", "AC50": "36.9 µM (active)"}, {"smiles": "C[C@@H](Nc1nc(N2CCCC2)nc2ccccc12)c1ccccc1", "AC50": "inactive"}, {"smiles": "O=C(O)Cn1cc(/C=C2\\SC(=O)N(CC(=O)N3CCCCCC3)C2=O)c2ccccc21", "AC50": "55.3 µM (active)"}, {"smiles": "COc1cc2nc(N3CCCC3)nc(N3CCCC3)c2cc1OC", "AC50": "inactive"}]}]}
